Laboratory results: PubChem BioAssay AID1159580 (chemical genetic matrix, 2015)
In all, about 5,500 compounds went through this assay and about 2,000 (36%) were called active. Roughly 18% stayed inconclusive and do not appear here. Rule as the data show it: active = normalized growth mostly below about 0.91 (no sharp cut-off); inconclusive = no clear call, values can overlap the other calls; inactive = mostly above about 0.92. Some of the results follow.

Assay: chemical genetic growth profiling, strain panel (AID 1159580);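 also: tested at 20 µM; growth read once vehicle control cultures reached saturation at 30 °C; 1 = growth at the plate median or of vehicle wells; lower values mean less growth of the strain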
Conditions: growth OD

Measured: normalized growth

COc1c(O)cc(O)cc1O
inactive: S. cerevisiae deletion strains, locus YJR066W, strain TOR1, hits give low values 0.977 | S. cerevisiae deletion strains, locus YKL009W, strain mrt4, hits give low values 1.07 | S. cerevisiae deletion strains, locus YKL068W, hits give low values 0.995 | S. cerevisiae deletion strains, locus YKL085W, strain MDH1 (second series), hits give low values 1.02 | S. cerevisiae deletion strains, locus YKL085W, strain MDH1, hits give low values 1.02 | S. cerevisiae deletion strains, locus YKL160W, strain elf1, hits give low values 1.02 | S. cerevisiae deletion strains, locus YKR001C, strain vps1, hits give low values 1.01 | S. cerevisiae deletion strains, locus YKR026C, strain gcn3, hits give low values 0.991 | S. cerevisiae deletion strains, locus YKR091W, strain srl3, hits give low values 0.996 | S. cerevisiae deletion strains, locus YLL001W, strain dnm1, hits give low values 0.999 | S. cerevisiae deletion strains, locus YLL026W, hits give low values 0.994 | S. cerevisiae deletion strains, locus YLL041C, strain sdh2, hits give low values 0.996 | S. cerevisiae deletion strains, locus YLR027C, strain aat2, hits give low values 0.985 | S. cerevisiae deletion strains, locus YLR039C, strain RIC1, hits give low values 1.06 | S. cerevisiae deletion strains, locus YLR058C, strain SHM2, hits give low values 1.01 | S. cerevisiae deletion strains, locus YLR102C, strain apc9, hits give low values 0.987 | S. cerevisiae deletion strains, locus YLR113W, strain HOG1, hits give low values 1.03 | S. cerevisiae deletion strains, locus YLR221C, strain rsa3, hits give low values 0.992 | S. cerevisiae deletion strains, locus YLR258W, strain gsy2, hits give low values 0.997 | S. cerevisiae deletion strains, locus YLR262C, strain YPT6 (second series), hits give low values 1.02 | S. cerevisiae deletion strains, locus YLR262C, strain YPT6, hits give low values 1.08 | S. cerevisiae deletion strains, locus YLR268W, strain sec22, hits give low values 1.05 | S. cerevisiae deletion strains, locus YLR320W, strain mms22, hits give low values 0.994 | S. cerevisiae deletion strains, locus YLR330W, strain CHS5, hits give low values 1.01 | S. cerevisiae deletion strains, locus YLR342W, strain FKS1 (second series), hits give low values 1.08 | S. cerevisiae deletion strains, locus YLR342W, strain FKS1, hits give low values 0.997 | S. cerevisiae deletion strains, locus YLR357W, strain rsc2, hits give low values 0.958 | S. cerevisiae deletion strains, locus YLR370C, strain arc18, hits give low values 0.992 | S. cerevisiae deletion strains, locus YLR371W, strain rom2, hits give low values 0.984 | S. cerevisiae deletion strains, locus YLR384C, strain iki3, hits give low values 1 | S. cerevisiae deletion strains, locus YLR418C, strain cdc73, hits give low values 0.988 | S. cerevisiae deletion strains, locus YML016C, strain PPZ1, hits give low values 0.994 | S. cerevisiae deletion strains, locus YML032C, strain rad52, hits give low values 1.02 | S. cerevisiae deletion strains, locus YML120C, strain ndi1, hits give low values 1 | S. cerevisiae deletion strains, locus YML124C, strain tub3, hits give low values 0.997 | S. cerevisiae deletion strains, locus YMR058W, strain fet3, hits give low values 1.01 | S. cerevisiae deletion strains, locus YMR078C, strain ctf18, hits give low values 0.986 | S. cerevisiae deletion strains, locus YMR125W, strain sto1, hits give low values 0.992 | S. cerevisiae deletion strains, locus YMR129W, hits give low values 0.99 | S. cerevisiae deletion strains, locus YMR205C, strain PFK2, hits give low values 0.997 | S. cerevisiae deletion strains, locus YMR223W, strain ubp8, hits give low values 1.01 | S. cerevisiae deletion strains, locus YMR231W, strain pep5, hits give low values 0.967 | S. cerevisiae deletion strains, locus YMR307W, strain GAS1, hits give low values 1.08 | S. cerevisiae deletion strains, locus YNL067W, strain RPL9B, hits give low values 1 | S. cerevisiae deletion strains, locus YNL071W, strain lat1, hits give low values 1 | S. cerevisiae deletion strains, locus YNL128W, strain TEP1, hits give low values 1.04 | S. cerevisiae deletion strains, locus YNL183C, strain NPR1, hits give low values 0.988 | S. cerevisiae deletion strains, locus YNL209W, strain ssb2, hits give low values 1.02 | S. cerevisiae deletion strains, locus YNL233W, strain BNI4, hits give low values 0.99 | S. cerevisiae deletion strains, locus YNL248C, strain rpa49, hits give low values 1 | S. cerevisiae deletion strains, locus YNL250W, strain rad50, hits give low values 0.956 | S. cerevisiae deletion strains, locus YNL271C, strain bni1, hits give low values 0.994 | S. cerevisiae deletion strains, locus YNL298W, strain CLA4, hits give low values 0.998 | S. cerevisiae deletion strains, locus YNL307C, strain MCK1, hits give low values 0.998 | S. cerevisiae deletion strains, locus YNL322C, strain KRE1 (second series), hits give low values 0.987 | S. cerevisiae deletion strains, locus YNR049C, strain mso1, hits give low values 0.994 | S. cerevisiae deletion strains, locus YNR052C, strain pop2, hits give low values 0.985 | S. cerevisiae deletion strains, locus YOL012C, strain htz1 0.85 | S. cerevisiae deletion strains, locus YOL147C, strain pex11, hits give low values 1 | S. cerevisiae deletion strains, locus YOR001W, strain rrp6, hits give low values 1.01 | S. cerevisiae deletion strains, locus YOR061W, strain CKA2, hits give low values 1.01 | S. cerevisiae deletion strains, locus YOR069W, strain VPS5, hits give low values 0.986 | S. cerevisiae deletion strains, locus YOR070C, strain gyp1, hits give low values 1.02 | S. cerevisiae deletion strains, locus YOR080W, strain dia2, hits give low values 0.99 | S. cerevisiae deletion strains, locus YOR083W, strain WHI5, hits give low values 1.01 | S. cerevisiae deletion strains, locus YOR106W, strain vam3, hits give low values 1.04 | S. cerevisiae deletion strains, locus YOR136W, strain idh2, hits give low values 0.991 | S. cerevisiae deletion strains, locus YOR144C, strain elg1, hits give low values 1 | S. cerevisiae deletion strains, locus YOR184W, strain ser1, hits give low values 1.1 | S. cerevisiae deletion strains, locus YOR231W, strain MKK1, hits give low values 1.04 | S. cerevisiae deletion strains, locus YOR265W, strain rbl2, hits give low values 1.02 | S. cerevisiae deletion strains, locus YOR270C, strain vph1, hits give low values 1.04 | S. cerevisiae deletion strains, locus YOR290C, strain snf2, hits give low values 1.01 | S. cerevisiae deletion strains, locus YOR316C, strain cot1, hits give low values 0.99 | S. cerevisiae deletion strains, locus YPL051W, strain arl3, hits give low values 1 | S. cerevisiae deletion strains, locus YPL055C, strain LGE1, hits give low values 1.07 | S. cerevisiae deletion strains, locus YPL078C, strain atp4, hits give low values 1.01 | S. cerevisiae deletion strains, locus YPL106C, strain sse1, hits give low values 0.986 | S. cerevisiae deletion strains, locus YPL240C, strain hsp82, hits give low values 1 | S. cerevisiae deletion strains, locus YPL241C, strain CIN2, hits give low values 1.01 | S. cerevisiae deletion strains, locus YPL256C, strain CLN2, hits give low values 1.02 | S. cerevisiae deletion strains, locus YPR119W, strain clb2, hits give low values 0.997 | S. cerevisiae deletion strains, locus YPR141C, strain kar3, hits give low values 0.971 | S. cerevisiae deletion strains, locus YPR163C, strain tif3, hits give low values 0.997 | S. cerevisiae deletion strains, locus YPR167C, strain met16, hits give low values 0.992 | S. cerevisiae deletion strains, strain wtn01, hits give low values 1.03 | S. cerevisiae strains, strain wild type, hits give low values 1.05
